Pol eta inh-1: qHTS for Inhibitors of Polymerase Eta; 390,000 compounds, 1.2% hits; AID 588591, 2011; recombinant Pol eta, fluorescent DNA replication assay; DNA polymerase eta (Homo sapiens), Q9Y253; Potency, µM (doses to about 114 µM), usual class: inhibitors
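Fluorescent replication assay: 50 nM final substrate added after a 15 min room-temperature compound preincubation with 10 nM enzyme. Signal taken at 0 min and again at 10 min.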
Pol beta inh: qHTS Assay for Inhibitors of DNA Polymerase Beta | 340,000 compounds, 1.3% hits | Pol beta primer extension/strand displacement, fluorescence kinetic | Potency, µM (doses to about 114 µM), most hits filed as inhibitors | AID 485314, 2010
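Reaction started by 50 nM substrate onto compound-treated Pol beta (10 nM, 15 min preincubation, room temperature); plates read at 0 min and 10 min. Normalized concentration-effect data fitted by four-parameter Hill equation.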
POLI inh: qHTS for Inhibitors of Polymerase Iota | 390,000 compounds, 1% hits | Pol iota fluorescent replication assay, 10 min | AID 588590, 2011 | Potency, µM (doses to about 115 µM), most hits filed as inhibitors | DNA polymerase iota (Homo sapiens), Q9UNA4
Target sequence (Q9UNA4 whole entry, looked up): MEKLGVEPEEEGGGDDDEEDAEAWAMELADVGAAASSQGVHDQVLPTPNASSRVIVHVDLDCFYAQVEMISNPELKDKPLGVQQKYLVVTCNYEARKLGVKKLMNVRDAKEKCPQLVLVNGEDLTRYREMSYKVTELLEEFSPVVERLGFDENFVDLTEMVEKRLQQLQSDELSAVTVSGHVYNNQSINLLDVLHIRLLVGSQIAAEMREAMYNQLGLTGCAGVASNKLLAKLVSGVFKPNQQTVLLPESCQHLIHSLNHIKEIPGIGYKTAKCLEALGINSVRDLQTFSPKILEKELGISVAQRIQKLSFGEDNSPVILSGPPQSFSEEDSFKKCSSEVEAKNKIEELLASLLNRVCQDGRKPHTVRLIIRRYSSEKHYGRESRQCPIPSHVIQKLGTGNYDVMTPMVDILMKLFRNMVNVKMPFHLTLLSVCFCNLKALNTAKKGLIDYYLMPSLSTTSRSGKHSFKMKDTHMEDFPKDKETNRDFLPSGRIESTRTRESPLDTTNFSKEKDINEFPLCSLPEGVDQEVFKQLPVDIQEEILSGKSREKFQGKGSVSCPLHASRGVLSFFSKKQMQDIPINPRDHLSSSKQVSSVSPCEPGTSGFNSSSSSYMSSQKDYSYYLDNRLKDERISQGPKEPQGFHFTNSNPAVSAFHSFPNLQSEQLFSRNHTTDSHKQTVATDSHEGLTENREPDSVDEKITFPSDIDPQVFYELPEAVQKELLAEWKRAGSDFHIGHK
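Fluorescent replication assay read twice, at 0 min and 10 min after adding 50 nM (final) substrate. Enzyme (10 nM) and compounds were first incubated 15 min at room temperature; enzyme-free buffer wells were negative controls.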
Pol kappa inh-1: qHTS for Inhibitors of Polymerase Kappa | DNA polymerase kappa (Homo sapiens), Q9UBT6 | purified Pol kappa, fluorescent DNA synthesis assay, 10 min | 400,000 compounds, 0.53% hits | Potency, µM (titrated, usually from 107 µM), usual class: inhibitors
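Fluorescent qHTS in 1536-well format: enzyme (10 nM) and compound sat 15 min at room temperature before 50 nM substrate (final) was added. Signal taken at 0 and 10 min; no-enzyme buffer wells were negative controls.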
WRN helicase inh-1: qHTS for Inhibitors of WRN Helicase | Bifunctional 3'-5' exonuclease/ATP-dependent helicase WRN (Homo sapiens), Q14191 | WRN helicase unwinding, fluorescent forked duplex, kinetic | Potency, µM (titrated, usually from 114 µM), hits mostly inhibitors | 360,000 compounds, 0.46% hits | AID 651768, 2012; note: nearly all actives have a fitted effect of over 55% in size
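Kinetic red-fluorescence monitoring (525/598 nm) tracks WRN helicase activity after 100 nM fluorophore-quencher forked duplex and 2 mM ATP are added to 20 nM enzyme pretreated 15 min at room temperature with compound.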
L3MBTL1 block: qHTS Assay for the Inhibitors of L3MBTL1. Lethal(3)malignant brain tumor-like protein 1 (Homo sapiens), Q9Y468. AlphaScreen L3MBTL1–H3K9me1 peptide binding. Potency, µM (highest dose often 57.1 µM), hits mostly inhibitors. 230,000 compounds, 0.66% hits. AID 485360, 2010; note: nearly all actives have a fitted effect of over 60% in size
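Displacement of a biotinylated histone H3(1-15) peptide monomethylated at Lys9 (75 nM) from L3MBTL1 (50 nM) was measured by AlphaScreen after a 30 min room-temperature compound incubation; cefsulodin titration served as intraplate control.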
GALK confirm: Confirmation Assay for Inhibitors of Human Galactokinase (GALK) | shares compounds with Pol eta inh-1 | 150 compounds, 70% hits | Potency, µM (series often up to 115 µM), most hits filed as inhibitors | AID 2015, 2009 | purified GALK, Kinase-Glo ATP depletion luminescence
GALK redox cs: Confirmatory Assay for Inhibitors of Human Galactokinase (GALK): Phenol-HRP redox assay counterscreen; Potency, µM (series often up to 115 µM), actives largely listed as inhibitors; shares compounds with Pol eta inh-1; Phenol red-HRP H2O2 redox cycling, absorbance 600 nm; 150 compounds, 40% hits
HEK293 tox: Secondary Assay for Inhibitors of Human Galactokinase (GALK): HEK-293 Cell Viability Assay; shares compounds with Pol eta inh-1; HEK-293 viability, ATP luminescence (CellTiter-Glo), 24/48 h; Potency, µM (series often up to 46.1 µM), most hits filed as inhibitors; 170 compounds, 10% hits; AID 2547, 2010
Pol kappa inh-2: qHTS for Inhibitors of Polymerase Kappa: Confirmatory Assay for Cherry-picked Compounds. purified Pol-kappa, fluorescent strand-displacement substrate. Potency, µM, actives largely listed as inhibitors. AID 720501, 2013. shares compounds with Pol eta inh-1. 920 compounds, 76% hits
Pol eta inh-2: qHTS for Inhibitors of Polymerase Eta: Confirmatory Assay for Cherry-picked Compounds | Potency, µM, hits mostly inhibitors | shares compounds with Pol eta inh-1 | AID 720502, 2013 | Pol eta primer extension, TAMRA/BHQ fluorescence, 10 min | 2,600 compounds, 64% hits
WRN helicase inh-2: qHTS for Inhibitors of WRN Helicase: Confirmatory Assay for Cherry-picked Compounds; shares compounds with WRN helicase inh-1; WRN helicase DNA unwinding, fluorescence kinetic; Potency, µM (titrated, usually from 57.1 µM), hits mostly inhibitors; 610 compounds, 63% hits; AID 720497, 2013; note: nearly all actives have a fitted effect of over 65% in size
TO DNA binding: qHTS for Inhibitors of WRN Helicase: Thiazole Orange DNA Binding Counterscreen | 610 compounds, 10% hits | thiazole orange DNA binding displacement, fluorescence | shares compounds with WRN helicase inh-1 | Potency, µM (titrated, usually from 57.1 µM), most hits filed as inhibitors;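 note: drop in dye fluorescence marks compound binding to DNA; nearly all actives have a fitted effect of over 60% in size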
BLM helicase inh: qHTS for Inhibitors of WRN Helicase: BLM Helicase Counterscreen for WRN Inhibitors | shares compounds with WRN helicase inh-1 | Recombinant BLM helicase DNA unwinding, red fluorescence | Potency, µM (series often up to 57.1 µM), usual class: inhibitors | 610 compounds, 60% hits; note: nearly all actives have a fitted effect of over 60% in size
Numbers stand for hits; n = inactive; u = inconclusive; x = no result given; ! = not active in a repeat; [ ] = remark or other dose. An excerpt weighted towards active compounds, which were near 2.5% of everything screened. Calls come from the whole dose curve; as a rule, active = well fitted curve in the direction sought with a large enough effect; inconclusive = small, poorly fitted or top-dose-only effect, or another doubt; inactive = no such curve, though single readings can be large; an effect the other way counts as inactive or inconclusive.

SMILES	Pol eta inh-1	Pol beta inh	POLI inh	Pol kappa inh-1	WRN helicase inh-1	L3MBTL1 block	Pol eta inh-2	WRN helicase inh-2	TO DNA binding	BLM helicase inh	others
CC(C)(C)c1ccc(OCC(=O)NNC(=O)C2CCCO2)cc1 (stereo not given)	n	n	n	n	n	n	x	x	x	x
COC(=O)c1cccc(NC(=O)/C=C/c2ccc([N+](=O)[O-])cc2)c1	n	n	n	n	n	n	x	x	x	x
Cc1cccc(N2CCN(S(=O)(=O)c3ccc4c(c3)C(C)(C)C(=O)N4C)CC2)c1C	22.4µM	12.6µM	u	u	n[11.6 µM]	u	u	x	x	x
C/C(N)=C(/C#N)C(=O)CSc1nnnn1-c1ccccc1	15.8µM	35.5µM	u	n	n	n	26.9	x	x	x
N#C/C(=C\c1ccc(-c2ccc(C(=O)O)cc2)o1)c1nc2ccccc2[nH]1	28.2µM	u	31.6µM	u	u	n	33.8	19.2µM	n	24.1µM	Pol kappa inh-2=13.4
Cc1ccc(NC(=O)CCn2cnc3cc(C)c(C)cc32)cc1	n	n	n	n	n	n	x	x	x	x
CC(=O)Oc1cccc(/C=c2\sc3nc(-c4ccco4)nn3c2=O)c1	12.6µM	22.4µM	u	u	u	u	47.8	x	x	x
CC(C)OC(=O)CSc1n[nH]c(-c2cccnc2)n1	n	n	n	n	n	n	x	x	x	x
CCc1nnc(NC(=O)CSc2nc(-c3ccccc3)cc(-c3ccc(F)cc3)c2C#N)s1	n	n	n	n	n	n	x	x	x	x
Cc1cc(=O)c(C(=O)N[C@@H](C(=O)N[C@@H]2C(=O)N3C(C(=O)O)=C(CSc4nnnn4C)CS[C@H]23)c2ccc(O)cc2)c[nH]1	x	x	x	n[19.4 µM]	x	x	x	x	x	x
CC(=O)C(=Cc1ccc(C(=O)O)cc1)C(C)=O	40µM	u	u	u	n	u	u	x	x	x
CCOC(=O)/C(=C\c1ccc(N2CCC(c3ccccc3)=N2)cc1)C(C)=O	u	x	n	n	u	x	u	x	x	x
COc1cc(/C=N\NC(=O)c2ccc(-c3ccccc3)cc2)cc(OC)c1OC(C)=O	n	u	n	n	n	x	x	x	x	x
O=C(CCNS(=O)(=O)c1ccc(OC(F)(F)F)cc1)N1CCN(S(=O)(=O)c2cccc(F)c2)CC1	n	x	n	n	n	n	x	x	x	x
COc1ccc(N/N=C(/C#N)S(=O)(=O)c2nsc(C)c2C#N)cc1	n	n	n	n	n	x	x	x	x	x	GALK confirm=u;GALK redox cs=n;HEK293 tox=n
CCOc1cc(/C=C2\C(=O)ON=C2c2ccccc2)cc(Br)c1O	u	n	u	n	u	x	x	u	n	u	GALK confirm=u;GALK redox cs=n;HEK293 tox=n
COc1ccc(CN2CCSCC2)cc1C	n	n	n	n	n	x	x	x	x	x
O=C(O)CCc1ccc(-c2ccc(Br)cc2)n1-c1ccc(O)cc1	n	n	u	n	n	x	x	x	x	x
CCc1c(C)sc(NC(=O)CC#N)c1C#N	22.4µM	u	44.7µM	u	u	x	u	x	x	x
O=C1OC2(c3ccccc31)c1ccccc1-c1ccccc12	n	x	n	n	n	x	x	x	x	x
S=C1Cc2ccccc2N1	25µM	n	10µM	n	n	n	x	x	x	x	GALK confirm=27µM;GALK redox cs=7.5µM;HEK293 tox=n
C=CCN1C(=O)/C(=C/C=C2/N(CC)c3ccc(S(=O)(=O)N(C)C)cc3N2CC)SC1=S	44.7µM	4.47µM	u	n	5.32µM	n	37.9	9.61µM	n	9.61µM
CC(C)C(CC(=O)NCc1ccco1)c1ccco1 (stereo not given)	17.8µM	u	u	u	u	n	u	x	x	x
CC#CCCCC(=O)Nc1cccc(C(=O)O)c1	14.1µM	n	u	u	n	n	u	x	x	x
CC(=O)NNC(=O)CSc1nnc(-c2ccccc2)c(-c2ccccc2)n1	14.1µM	n	u	u	n	x	7.57	x	x	x	Pol kappa inh-2=18.9
O=C(O)c1ccc(-n2ncc(Cl)c(Cl)c2=O)cc1	22.4µM	x	x	x	n[11.6 µM]	x	47.8	x	x	x	Pol kappa inh-2=29.9
Cc1ccc(C(=O)N/C(=C\c2ccc(C)o2)C(=O)O)cc1	31.6µM	u	n	u	n	u	u	x	x	x
O=C1CCCC2=C1C1(CCCC1)N=C(Nc1nc3ccccc3o1)N2	x	n	x	x	x	n	x	x	x	x	HEK293 tox=n
O=c1c(C(c2ccc(O)cc2)c2c(O)nc3n(c2=O)CCS3)c(O)nc2n1CCS2	20µM	n	n	n	15µM	n	u	u	n	u
Cc1ccc(OC(=O)c2ccc3c(=O)n4c(nc3c2)CCC4)cc1	u	x	n	n	n	n	x	x	x	x
